According to ChEMBL document CHEMBL4513216, “Probing the Open Global Health Chemical Diversity Library for Multistage-Active Starting Points for Next-Generation Antimalarials” (ACS Infect Dis, 2020):
About 2,700 (4%) of roughly 68,000 compounds showed an effect of 50% or more. The sample as a whole holds a higher share of strong results than the screen did.

system: Plasmodium berghei; test: Screen against P. berghei liver stage (PbLuc), transformed with Luciferase, at 2uM; format: functional, HepG2; settings: tested at 2 uM

Structure (SMILES) | INHIBITION
COC(=O)c1ccc(C2SC(C)=Nc3c2c(=O)[nH]n3C2CCCC2)cc1 (configuration not stated) | -3.18%
CC(NC(=O)NCCCNS(C)(=O)=O)c1ccncc1 (configuration not stated) | 9.9%
Cc1cn2c(n1)C(CNCc1ccc(C)s1)CCC2 (configuration not stated) | -35.26%
COc1cc(N2CCC3(CC2)CC(N2CCN(C)CC2)CO3)ncn1 (configuration not stated) | -39.89%
CC(=O)N1CCCn2nc(CNS(=O)(=O)N3CCC(C)CC3)cc2C1 | 47.62%
COC(CNC(=O)c1ccc(NC(C)=O)cc1)c1cccc(Cl)c1 (configuration not stated) | -8.34%
COc1cccc(S(=O)(=O)Cc2cc(C)on2)c1 | 57.59%
O=C(CCN1CCOCC1)Nc1cccc(CNCc2ccsc2)c1 | 3.54%
CN(C)CCCN1CC2(CCN(C(=O)C3(C)CCCCO3)CC2)OC1=O (configuration not stated) | -64.97%
CO[C@H]1CCN(C(=O)Cc2ccsc2)[C@@H]2CN(CC3CC3)C[C@H]12 | 22.16%
O=C(Cc1c[nH]c2ccccc12)N1CCC(Nc2cccnn2)CC1 | -32.2%
CCC[C@H]1CN(CCS(C)(=O)=O)C[C@@H]1NC(=O)Cn1cc(C)cn1 | 55.44%
Cc1nnc(SCCNc2cc(C3CC3)ncn2)s1 | 12.17%
COC1CCN(S(=O)(=O)N2CCCC2c2ccco2)CC1 (configuration not stated) | 36.28%
CCCS(=O)(=O)N[C@H]1CN(c2ncccc2C(N)=O)C[C@@H]1C(C)C | -50.23%
Cc1cc(NCCCC(F)(F)F)n2nc(C)cc2n1 | -2.24%
COc1ccc(CCNC(=O)N2CCN(C)[C@@H]3CS(=O)(=O)C[C@@H]32)cc1 | 43.44%
Cc1cc(N2CCOC(C(F)(F)F)C2)nc(-c2ccccc2O)n1 (configuration not stated) | -43.28%
COCCCN1CCc2cncnc2C1 | -12.48%
O=C(COCC(F)(F)F)NC1CCCc2cc(OC(F)F)ccc21 (configuration not stated) | 60.52%
CCc1cnc(CN(C(C)=O)C2CCN(CCc3cnn(C)c3)C2)o1 (configuration not stated) | 1.61%
c1cncc(COC2COC3(CCN(c4cnccn4)CC3)C2)c1 (configuration not stated) | -16.36%
C=C(C)COc1cccc(C(=O)N(CC)Cc2nccn2C)c1 | 52.98%
O=C(C1CCCCO1)N1CCc2ncnc(NCCO)c2CC1 (configuration not stated) | 57.89%
Cc1nc(-c2ccncc2)ncc1C(C)NC(=O)CN1CCCCC1 (configuration not stated) | 50.41%
c1cnc(N2CCC3(CC2)CC(NCC2CC2)c2ccccc23)nc1 (configuration not stated) | 33.11%

Structure (SMILES) | INHIBITION
O=C(CCc1nc2cc(Br)cnc2[nH]1)NCc1cccnc1 | 10.22%
COc1cccc(OCC(=O)N(C)c2cccnc2N(C)C)c1 | -3.66%
Cc1n[nH]c(C2CN(CC(=O)NCCc3ccsc3)CCO2)n1 (configuration not stated) | 50.74%
CC(CCN1CCOCC1)NC(=O)c1cccc(C(F)(F)F)c1F (configuration not stated) | 18.37%
CN(CCc1cccc2ccccc12)Cc1nc(N)nc(N(C)C)n1 | -3.1%
CCOc1cc(CNC(=O)c2cnn(CC)c2C(F)(F)F)ccn1 | -61.54%
CN(C)C(=O)CCCNC(=O)C(c1cccc(F)c1)N(C)C (configuration not stated) | -4.92%
CC(C)(C)CCN1CCN(c2snc(Cl)c2C#N)CC1 | 58.29%
Cc1cc(C)n(CCNCc2cc(-c3ccccc3)c[nH]c2=O)n1 | 24.26%
CC(C)c1noc(CS(=O)(=O)CC(=O)NCc2ccccc2)n1 | 66.33%
CC(=O)N1CCN(C(=O)C[C@@H]2C[C@@H](C(C)C)[C@H](CC#N)C=C2C)CC1 | 46.32%
Cc1cc(C(C)(O)CNC(=O)c2ccc(Br)o2)c(C)o1 (configuration not stated) | 27.32%
CCc1ccccc1OC1CN(C(=O)c2ccnc(OC)c2)C1 | 72.94%
COc1cccc(-c2cc(C(=O)NCCCn3cnnc3)[nH]n2)c1 | -48.78%
Fc1cnc(N2CCO[C@H]3[C@H](OCC4CCOCC4)CC[C@@H]32)nc1 | -39.98%
CCc1nnc(C(C)N2CCN(CCC(C)(C)C)CC2)o1 (configuration not stated) | 38.97%
COc1ncccc1CN1CC[C@@]2(O)CCN(C(=O)C3CCC3)C[C@H]2C1 | 27.85%
c1ccc(-c2ncc(CNC3CCc4ncnn4C3)cn2)cc1 (configuration not stated) | 15.31%
O=C(CN1CCCC(c2noc(C3CC3)n2)C1)N1CCCC1 (configuration not stated) | 19.45%
O=C(COC[C@@]12CCC[C@@H]1CN(C1CCC1)C2)N1CCCC1 | 51.27%
c1cnc(NC[C@@H]2CCC[C@@H]3CN(Cc4cccnc4)C[C@@H]32)nc1 | 7.08%
Cc1cccc(COC[C@H]2CC[C@H]3[C@H](CCN3Cc3ccco3)O2)n1 | -22.82%
COCCCNC(=O)NCc1nc(C)c(C)o1 | -62.18%
COc1ccc2c(c1)CC(C1CCOCC1)N(C(=O)c1ccn(C)n1)C2 (configuration not stated) | 15.61%
c1ccc(-c2nnn3c2COC(CNCC2CCOCC2)C3)cc1 (configuration not stated) | 12.36%
Cc1ccccc1C(NC(=O)CCCS(C)(=O)=O)C(C)(C)C (configuration not stated) | 33.22%
